Reference: PubChem BioAssay (NCI)
The panel holds about 83,000 compounds, 20% with a hit somewhere; the sample as a whole holds those more often.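 Treatment: one concentration, 48 hours, 96-well format. Scoring: percent growth, with anything below 10 considered active.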 A number with no mark means an inactive call. Calls of active or inactive are those of the source.

System: HL-60(TB) leukemia
Test: NCI-60 one-dose screen, 48 h (100 = growth as untreated, 0 = no growth, -100 = all killed)
Conditions: 10 µM unless noted

SMILES	growth
Cc1ccc(O)c(C(=O)c2ccccc2)c1	73.1%
O=C(/C=C/c1ccc(C(F)(F)F)cc1)c1ccc(Nc2nc(NCCO)nc(NCCO)n2)cc1	88.5%
OCCN1CCN(CC/C=C2/c3ccccc3Sc3ccc(C(F)(F)F)cc32)CC1	73.1%
Cc1c(C(=O)NCCC(=O)NO)sc2ncnc(Nc3ccc(NC(=O)Nc4cccc(C(F)(F)F)c4)cc3)c12	105%
COc1ccc(/C=C(\C#N)n2nc3cccc(F)c3n2)cc1	82%
Cn1cc(-c2csc(-c3cn(CCN)c4ccccc34)n2)c2cccnc21	26.5%
Cc1ccc(-n2c3c(c(-c4ccccc4)c2-c2ccccc2)C2=NCCN2C=N3)cc1	98.5%
c1ccc2c(c1)oc1cc3sccc3nc12	103%
C=C1CC[C@H](C(C)C)[C@@H]2[C@H]1[C@H]1CC(=C)[C@@H](O)CC[C@@](C)(O)[C@@H]2O1	103%
O=C(/C=C/c1ccccc1)c1ccc(Nc2nc(Nc3ccc(F)cc3)nc(Nc3ccc(Cl)cc3)n2)cc1	43.9%
O=c1oc2ccccc2cc1-c1nn(-c2ccccc2)cc1/C=N/Nc1nc(-c2ccccc2)c(N=Nc2ccccc2)s1	58.1%
C=CCC(CCC(CC=C)C(=O)OCC)C(=O)OCC (centres undefined)	99.8%
COc1ccc(C2=C(Br)C(=O)c3nc(C)ccc3C2=O)cc1	66.2%
O=c1cc(NC2CCN(CCCc3ccccc3)CC2)c2cc(Cl)ccc2o1	-7.02% (active)
